Hits are enriched below; roughly 2.9% of the tested compounds scored in any of these assays.
GLP-1R inv ag: inverse agonists of human GLP-1 receptor | P43220 | HEK293 GLP-1R CRE-luciferase, luminescence, 24 h; GLP-1R form is constitutively active | Potency, µM (titrated, usually from 38.3 µM), hits mostly inhibitors | hit rate 1.6% among 410,000 | AID 624417; also: nearly all actives have a fitted effect of over 55% in size
Target sequence (P43220 whole entry, looked up): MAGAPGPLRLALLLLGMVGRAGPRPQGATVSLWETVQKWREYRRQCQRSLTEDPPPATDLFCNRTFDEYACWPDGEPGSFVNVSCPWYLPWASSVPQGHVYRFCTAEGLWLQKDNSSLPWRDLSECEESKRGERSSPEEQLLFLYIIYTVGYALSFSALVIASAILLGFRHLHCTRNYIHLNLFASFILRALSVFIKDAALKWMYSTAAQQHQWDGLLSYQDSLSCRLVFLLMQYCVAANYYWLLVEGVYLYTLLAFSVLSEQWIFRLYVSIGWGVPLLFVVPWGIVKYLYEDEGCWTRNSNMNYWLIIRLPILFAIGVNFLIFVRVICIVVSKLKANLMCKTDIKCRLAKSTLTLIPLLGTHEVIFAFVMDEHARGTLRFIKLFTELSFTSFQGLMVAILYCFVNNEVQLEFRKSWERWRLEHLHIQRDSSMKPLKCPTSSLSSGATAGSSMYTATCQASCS
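Using stably transfected HEK293 (constitutively active GLP-1R, cAMP-luciferase reporter), compounds were incubated 24 hr and luciferase measured by luminescence.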
GLP1R cytotox: cytotoxicity in counter-screen for GLP-1R inverse agonists. hit rate 0.13% among 410,000. Potency, µM (highest dose often 38.3 µM), most hits filed as inhibitors. HEK293 cAMP-luciferase reporter cells, luminescence, 24 h;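 also: loss of luciferase light is scored as toxicity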
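To flag toxic compounds, the library was rerun on cells for 24 hr at 37 deg C and 5% CO2. Viability-linked luminescence was captured 12 min after adding luciferase detection reagent.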
p53 reactivation: restores transcriptional activity of mutant p53; H1299 p53-A138V BP100-luciferase reporter, luminescence, 24 h; Potency, µM (top dose mostly 92.2 µM), actives largely listed as activators; hit rate 0.063% among 320,000; also: nearly all actives have a fitted effect of over 45% in size
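H1299 (p53-null), stable ts p53-A138V + BP100-Luc; 1000 cells/well, Opti-MEM/10% FBS; cpd 4 pt, 1:5; 24 h, 37 deg C, 5% CO2; detection reagent 10 min RT; luminescence.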
ClpP mod: qHTS Assay for Activators of ClpP; Potency, µM (highest dose often 57.5 µM); hit rate 1.9% among 340,000; ATP-dependent Clp protease proteolytic subunit (Bacillus subtilis (strain 168)), P80244; purified B. subtilis ClpP, FRET peptide cleavage, 20 min; AID 651965, 2013; active = well fitted falling curve with a large enough effect; inconclusive = small, poorly fitted or top-dose-only effect; inactive = no such curve, though single readings can be large or run the other way; also: the source files actives as falling curves though it sought activators and does not explain the sign; nearly all actives have a fitted effect of over 65% in size
Target sequence (P80244 whole entry, looked up): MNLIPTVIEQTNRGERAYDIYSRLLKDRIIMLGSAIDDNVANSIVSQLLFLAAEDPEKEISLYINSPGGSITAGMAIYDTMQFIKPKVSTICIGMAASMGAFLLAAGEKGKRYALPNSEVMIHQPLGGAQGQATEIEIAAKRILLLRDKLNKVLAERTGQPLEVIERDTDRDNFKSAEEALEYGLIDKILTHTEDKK
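ClpP 10 microg/mL final, pH 8 Tris/KCl buffer with BSA, glycerol, Tween-20; compound pinned in; FRET-FV substrate; RT 20 min; Ex320/Em430; ΔFRET vs ADEP 5.8 microM, DMSO, no enzyme.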
GLP-1R agonist: GLP-1 receptor (human) agonism | HEK293 GLP-1R CRE-luciferase, luminescence, 4-6 h; cells express a hypersensitive GLP-1R form | P43220 | hit rate 0.007% among 380,000 | Potency, µM (top dose mostly 45.6 µM), actives largely listed as activators
LDHA inh: inhibitors of human lactate dehydrogenase A; P00338; purified LDHA, NADH/diaphorase-resazurin fluorescence; stronger effect = lower value; activity change, % (values are at about 110 or 230 µM); hit rate 0.15% among 480,000; AID 1347041; in the data active = activity change below about -30%; inconclusive = mostly about -25% to -30%
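Human LDH5 (2 nM) was incubated with 0.06 mM NADH and 0.2 mM pyruvate for 5 min at room temperature in Tris pH 7.4. Remaining NADH was coupled through diaphorase/resazurin, and resorufin fluorescence was read at 0 and 20 min.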
Of the large screens only hits and unclear results are named; the others gave an inactive call. Unless noted, calls follow the shape of the dose curve; as a rule, active = well fitted curve in the direction sought with a large enough effect; inconclusive = small, poorly fitted or top-dose-only effect, or another doubt; inactive = no such curve, though single readings can be large; an effect the other way counts as inactive or inconclusive.

O=C(c1cc([N+](=O)[O-])ccc1N1CCCCC1)N1CCc2ccccc21	GLP-1R inv ag 2µM, GLP1R cytotox inconclusive (no result: ClpP mod)
CCC(=O)Oc1ccc(C(=O)Nc2ccc3c(c2)C(=O)N(C2CCCCC2)C3=O)cc1	GLP-1R inv ag inconclusive, ClpP mod 25µM
Cc1cc(C)c(C)c(N=Nc2nc3ccccc3n2C)c1C	GLP-1R inv ag 7.9µM, GLP1R cytotox inconclusive, p53 reactivation inconclusive (no result: ClpP mod)
COc1ccccc1/C=C/C(=O)c1cc(Br)ccc1OC(=O)c1ccco1	GLP-1R inv ag 5.01µM, GLP1R cytotox inconclusive (no result: p53 reactivation)
Cc1cccc(NC(=S)NC(NC(=O)c2ccco2)C(Cl)(Cl)Cl)c1 (centres undefined)	GLP-1R inv ag 1.1µM, GLP1R cytotox inconclusive
CCOC(=O)N1CCN(C(=O)CSc2nc3c(c(=O)n2-c2ccccc2OC)SCC3)CC1	none
CS(=O)(=O)N1CCc2cc(C(=O)N3CCN(c4cccc(Cl)c4)CC3)ccc21	GLP-1R inv ag inconclusive
CC(C)OC(=O)CSc1nc(N)c(C#N)c(-c2ccco2)c1C#N	ClpP mod 20µM
CC1=Nc2ccccc2/C1=C/c1sc(=N)n(-c2nccs2)c1O	GLP-1R inv ag 2.5µM, GLP1R cytotox inconclusive
COc1ccc(NC(=O)c2cc3c(s2)-c2c(C)cccc2OC3)cc1Cl	ClpP mod 25.1µM (no result: p53 reactivation, GLP-1R agonist)
O=C(Cn1c(=O)c2c(ncn2C2CCCC2)n(Cc2ccccc2)c1=O)NCc1ccc(Cl)cc1	none (no result: GLP-1R inv ag, GLP1R cytotox, p53 reactivation, ClpP mod, GLP-1R agonist)
O=C(Nc1cccc(-c2cn3ccccc3n2)c1)C1CC1	ClpP mod 28µM
COc1ccc(CNC(=O)c2c(O)c3ccccc3n(C)c2=O)cc1OC	none
Cc1nc(-c2ccccc2)sc1CCNS(=O)(=O)c1ccc(Br)cc1	GLP-1R inv ag inconclusive, ClpP mod inconclusive (no result: p53 reactivation)
Cc1cc(C)nc(N2CCCC(C(=O)NC3CCCC3)C2)n1 (centres undefined)	ClpP mod 22µM
O=C1c2ccccc2C(=O)c2c1ccc1c(=O)n(C3CCCCC3)[nH]c21	p53 reactivation inconclusive
COc1ccc(/C=N/NC(=O)c2ccc3ccccc3c2)cc1OS(=O)(=O)c1ccc(NC(C)=O)cc1	GLP1R cytotox 2.2µM, ClpP mod inconclusive
C=CCN1CC(c2nc3ccccc3n2Cc2ccccc2)CC1=O (centres undefined)	none
Cc1cc(C)c(S(C)(=O)=O)c(Oc2cccc(Cl)c2)n1	none
CCCn1c(N)c(N(CCOC)C(=O)c2cccc(S(=O)(=O)N3CCCc4ccccc43)c2)c(=O)[nH]c1=O	ClpP mod 32µM
CC1(C)CC(=O)C([N+](=O)[O-])=C(NCCCC(=O)O)C1	ClpP mod 14µM
CC1CC(C)(C)CC2(C1)NC(=S)N(c1ccccc1)N2 (centres undefined)	GLP-1R inv ag 3.5µM, ClpP mod 16µM
CC(=O)Nc1cccc(C(=O)N2CCN(S(=O)(=O)c3ccc4ccccc4c3)CC2)c1	none
Cc1cccc(N2C(=O)CC(Sc3nc(C)c4c(n3)CCCC4)C2=O)c1 (centres undefined)	GLP1R cytotox 5µM
CCOC(=O)c1ccc(Nc2ncnc3c2cnn3C)cc1	GLP1R cytotox inconclusive
CCOP(=O)(OCC)C(NC(=O)Nc1ccc(Cl)c(Cl)c1)C(N)=O (centres undefined)	ClpP mod 15.8µM
CC(C)Cn1c(N2CCN(CC(=O)Nc3ccc(Cl)cc3)CC2)nc2ccccc21	GLP-1R inv ag 10µM (no result: ClpP mod)
CCOc1ccccc1C(=O)Nc1nc2c(s1)CC(C)CC2 (centres undefined)	none (no result: p53 reactivation, GLP-1R agonist)
CC(=O)c1ccc(NC(=O)C(C)OC(=O)c2ccccc2-n2cnnn2)cc1 (centres undefined)	none (no result: GLP-1R inv ag, GLP1R cytotox, p53 reactivation, ClpP mod, GLP-1R agonist)
COC(=O)C1CCN(C(=O)COC(=O)c2ccc(OC)c(S(=O)(=O)N3CCCc4ccccc43)c2)CC1	none
Cc1onc(-c2ccccc2)c1C(=O)NCc1cccnc1	none
Cc1c(NC(=O)c2ccc(N3CCC(C)CC3)c([N+](=O)[O-])c2)cccc1-c1nc2ccccc2o1	none (no result: p53 reactivation, GLP-1R agonist)
CCOC(=O)CCc1c(C)n(CC)c2cc(-c3ccccc3OC)nn2c1=O	ClpP mod 11µM
Cc1onc(-c2ccccc2)c1CNC(=O)Nc1cccc(Cl)c1	GLP-1R inv ag 8.9µM (no result: ClpP mod)
O=C1CCCCCC1C1(O)C(=O)Nc2ccccc21 (centres undefined)	ClpP mod 11.2µM
CN1C(=S)SC(N(O)C(=O)Nc2ccc(Cl)c(Cl)c2)C1(C)C (centres undefined)	GLP-1R inv ag 10µM
O=C(CC(=O)Nc1ccccc1F)Nc1ccccc1F	none (no result: ClpP mod)
COc1ccc(Cl)cc1NC(=O)CN1C(=O)C(C)(C)c2cc(S(=O)(=O)N3CCCCC3)ccc21	GLP-1R inv ag 11µM (no result: p53 reactivation, GLP-1R agonist)
Cc1ccc(S(=O)(=O)NN=CC2(c3ccccc3)CC2)cc1	none (no result: p53 reactivation)
CCc1ccc(/C=N/NC(=O)c2cc(C)on2)s1	GLP-1R inv ag inconclusive, GLP1R cytotox inconclusive, p53 reactivation inconclusive, ClpP mod 2.82µM
Cc1cc(-c2ccccc2)nc(Oc2cccc(C(F)(F)F)c2)c1S(C)(=O)=O	GLP-1R inv ag 10µM, ClpP mod 35µM
COC(=O)c1ccccc1NC(=O)c1cccc(COc2ccccc2Cl)c1	GLP-1R inv ag inconclusive, p53 reactivation inconclusive, ClpP mod 25µM
CCCCc1cc(=O)oc2c(C)c(OCC(=O)O)ccc12	none (no result: GLP-1R inv ag, GLP1R cytotox, p53 reactivation, ClpP mod, GLP-1R agonist)
COc1ccc(S(=O)(=O)n2c([N+](=O)[O-])cnc2C)cc1OC	none (no result: p53 reactivation)
COc1ccc(NS(=O)(=O)c2cccc(C(=O)NCC(c3ccc(OC)cc3)N3CCCCC3)c2)cc1 (centres undefined)	GLP-1R inv ag inconclusive (no result: p53 reactivation)
O=C(NC1CCCC1)C(c1ccccc1F)N(C(=O)c1ccco1)C1CCCC1 (centres undefined)	GLP-1R inv ag inconclusive
Cc1cc(NC(=O)c2cc(Cl)ccc2Cl)ccc1-c1cc2ccccc2oc1=O	GLP-1R inv ag inconclusive, ClpP mod 11µM (no result: p53 reactivation, GLP-1R agonist)
Cc1ccc2c(c1)c1c3n2CCN(CCC#N)C3CCC1 (centres undefined)	none (no result: p53 reactivation)
Cc1ccccc1C=Nc1ccccc1C(N)=O	ClpP mod 28µM
O=C(NC1CCCCC1)c1cccc(Oc2ccccc2)c1	none (no result: GLP-1R inv ag, GLP1R cytotox, p53 reactivation, ClpP mod, GLP-1R agonist)
COc1ccc(-c2nnc(NC(=O)c3ccccc3C)o2)cc1	GLP-1R inv ag 10µM, GLP1R cytotox inconclusive
OC(c1nc2ccccc2[nH]1)C(O)c1nc2ccccc2[nH]1 (centres undefined)	none (no result: p53 reactivation)
COc1ccc(C(=O)Nc2ccc3nc4n(c(=O)c3c2)CCCCC4)cc1OC	none (no result: p53 reactivation)
CCCCC[C@H](C)N1C[C@@H](COCc2ccccc2)Oc2cc(N3CC[C@@H](O)C3)ccc2S1(=O)=O	GLP-1R inv ag 10µM, GLP1R cytotox inconclusive, ClpP mod inconclusive (no result: p53 reactivation)

Assay outcomes: PubChem BioAssay, National Center for Advancing Translational Sciences (NCATS)
